A549 viability: Nrf2 qHTS screen for inhibitors: counterscreen for cytotoxicity. A549 ARE-Fluc cells, CellTiter-Fluor viability, 18-24 h. Potency, µM (doses to about 46 µM), for inactives: at the highest dose activity change, negative = cytotoxicity, most hits filed as inhibitors. 0.16% of 390,000 active. AID 504648, 2011; also: % is scaled to controls: 0 for no effect and ±100 for the full control effect
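A549 ARE-Fluc cells in 5% FBS OPTI-MEM, 5000 cells/well, rested 2 h then exposed to compounds in concentration-response for 18-24 h at 37 °C. Viability by CellTiter-Fluor fluorescence (Ex 405/Em 525) after 30 min; luciferase luminescence (BugLite, 15 min, RT) read afterwards.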
ELG1 DNA repair: qHTS screen for small molecules that inhibit ELG1-dependent DNA repair in human embryonic kidney (HEK293T) cells expressing luciferase-tagged ELG1; HEK293T ELG1-luciferase reporter, luminescence, 16 h; DNA damage induced by 5-fluorouridine; Potency, µM (titrated, usually from 46.1 µM), for inactives: at the top dose activity change, negative = inhibition, usual class: inhibitors; 2.3% of 330,000 active; AID 504467, 2011; also: % is scaled to controls: 0 for no effect and ±100 for the full control effect; nearly all actives have a fitted effect of over 55% in size
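Cells (2,000 per well) received 5-fluorouridine plus test compound or DMSO and were incubated 16 hr at 37 °C, 5% CO2. Luciferase activity was read by luminescence 30 min after ONE-Glo addition; signal suppression marked inhibition of damage-induced ELG1 function.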
Nrf2 activator: qHTS of Nrf2 Activators; AREc32 ARE-luciferase reporter (MCF7-derived line), luminescence, 24 h; Potency, µM (series often up to 46.1 µM), without a hit: top-dose activation, most hits filed as activators; 0.31% of 410,000 active; also: % of control where 0% means no effect; nearly all actives have a fitted effect of over 65% in size
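Luciferase luminescence (Steady-Glo, 30 min at room temperature) served as the read-out of ARE activation in AREc32 cells treated with compounds for 24 hr at 37 deg C.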
Nrf2 inh: Nrf2 qHTS screen for inhibitors; A549 ARE-Fluc reporter, luciferase luminescence, 18-24 h; Potency, µM (highest dose often 46 µM), without a hit: at the top dose activity change, negative = inhibition, most hits filed as inhibitors; 2.1% of 360,000 active; AID 504444, 2011; also: % is scaled to controls: 0 for no effect and ±100 for the full control effect; nearly all actives have a fitted effect of over 60% in size
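A549 ARE_Fluc cells (5000/well, 5% FBS OPTI-MEM) pre-incubated 2 h, then treated with compounds 18-24 h at 37C/5% CO2 in concentration-response. CellTiter-Fluor viability read first; BugLite luciferase luminescence after 15 min at room temperature gives Nrf2 activity.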
The depositor's hits bear a star; ? = inconclusive; nt = no result given. This is a sample that favours compounds with a hit; in the whole collection about 3.7% have one here. Calls follow the shape of the dose curve; as a rule, active = well fitted curve in the direction sought with a large enough effect; inconclusive = small, poorly fitted or top-dose-only effect, or another doubt; inactive = no such curve, though single readings can be large; an effect the other way counts as inactive or inconclusive. Potency is read from the fitted curve at half-maximal effect.

SMILES | A549 viability | ELG1 DNA repair | Nrf2 activator | Nrf2 inh
COc1ccc(-c2csc(N(CC3CCCO3)C(=O)c3ccccc3)n2)cc1 (stereo not given) | ? | 8.2µM* | 0% | -19%
Cc1sc(NC(=O)c2cc(-c3ccc(Cl)cc3)nc3ccccc23)c(C(N)=O)c1C | ? | -5% | 3% | nt
OC(c1ccccc1)(c1ccccc1)C1CCN(C(=S)NCCc2ccccc2)CC1 | ? | ? | 0% | 23µM*
COCCOC(=O)CSc1ncccc1-c1nc2cc(C)c(C)cc2[nH]1 | 2% | ? | 3% | 15µM*
CC1(C)Cc2c(cnn2-c2ccccc2)C(=O)/C1=N\NC(=O)c1ccncc1 | 6% | nt | 0% | 14%
CCOC(=O)/C(=C\c1ccc(OC(F)F)cc1)C1=Nn2c(nnc2-c2ccc(Cl)cc2)SC1 | ? | 12µM* | ? | ?
Cc1ccc(-c2nnc(SCC(=O)N/N=C/c3ccc(C)s3)n2-c2ccccc2)cc1 | -11% | 23µM* | -1% | 0%
COCCN(CCOC)C(=O)c1ccc(CSc2nc3ccccc3s2)cc1 | -17% | ? | 6% | 13µM*
COc1ccc(N2CCN(C(=O)COC(=O)c3ccc(-n4nc(C)cc4C)cc3)CC2)cc1 | 1% | -13% | 1% | 14%
NC(=O)c1ccsc1NC(=O)c1ccc(S(=O)(=O)N2CCCc3ccccc32)cc1 | ? | 21µM* | -4% | 18µM*
Cc1noc(C)c1S(=O)(=O)N1CCC(C(=O)N2CCN(c3ccccc3Cl)CC2)CC1 | 4% | ? | 1% | 6%
CCCOc1ccc(NC(=O)c2c(-c3ccccc3)noc2C)cc1 | 4% | -1% | 0% | -14%
COc1cc(OC)cc(-c2c(-c3cccs3)c3cc(-c4cnc(N)nc4)ccc3n2C)c1 | -7% | -29% | -1% | 21µM*
CC(C)C[C@@H](CN)NC(=O)c1nc[nH]c1C(=O)N[C@@H](CC(C)C)C(=O)CNC[C@H](C)NC(=O)c1nc[nH]c1C(=O)N[C@@H](C)C(=O)O | 3% | nt | 0% | -4%
CCOc1ccc2nc(Cl)c(CN(C(=O)c3cnccn3)C3CCCC3)cc2c1 | 1% | 15µM* | 0% | 0%
COc1ccc(CNC(=O)C2CCCN(S(=O)(=O)N(C)c3ccc(F)cc3)C2)cc1OC (stereo not given) | -3% | nt | 0% | 23µM*
COc1ccc(/C=C(/C(=O)Nc2ccccc2C(=O)N2CCCC2)c2ccccc2)cc1 | 4% | 23µM* | 0% | ?
CCOC(=O)c1[nH]c(C)c(CCC(=O)Nc2ccc(C)cc2Cl)c1C | 15% | nt | 0% | nt
COc1ccc(NC(=O)Cn2cc(S(=O)(=O)Cc3ccccc3)c3ccccc32)c(OC)c1 | -8% | 15µM* | 0% | 2%
CCCCCN(C(=O)CCC(=O)OCc1ccc(C(C)C)cc1)c1c(N)n(CCCC)c(=O)[nH]c1=O | ? | 16% | 0% | ?
CC1CCc2c(nc3ncnn3c2NCCc2ccccc2F)C1 (stereo not given) | ? | ? | 0% | 3.3µM*
O=C(Cc1ccc(F)cc1)Nc1ccccc1N1CCCC1 | -1% | 1% | 0% | 13%
COc1cc(OC)c(OC)cc1/C=C/c1cc(C(=O)O)c2ccccc2n1 | -9% | 16% | 0% | -23%
COCCn1c(=NC(=O)c2ccc3c(c2)OCCO3)sc2cc(S(N)(=O)=O)ccc21 | -14% | 27% | -1% | 13µM*
COc1cc2cc(C(=O)N3CCOCC3)cc(-c3ccc(C)cc3)c2cc1OC | ? | 15µM* | 0% | 18µM*
SMILES | A549 viability | ELG1 DNA repair | Nrf2 activator | Nrf2 inh
COC(=O)CCN(c1ccccc1)C(CNS(=O)(=O)c1ccccc1)c1ccccc1 (stereo not given) | 3% | nt | 7% | ?
Cc1ccc(S(=O)(=O)N2CCN(c3c([N+](=O)[O-])cc(C(F)(F)F)cc3[N+](=O)[O-])CC2)cc1 | ? | 1% | 0% | -9%
COc1ccc(/C=N/NC(=O)c2ccc(N(C)S(=O)(=O)c3ccccc3)cc2)cc1 | -16% | ? | 4% | 26µM*
COc1ccc(C2=CCCC2)c(OC)c1 | -3% | nt | 0% | 4%
COc1ccc(CNC(=O)C2CCC(CNC(=O)[C@@H]3Cc4ccccc4CN3)CC2)cc1 (stereo not given in full) | 0% | ? | -1% | ?
CCS(=O)(=O)c1ccccc1C(=O)Nc1ccc(-c2nc3ccccc3s2)cc1 | -5% | nt | 11% | nt
O=C(NCc1ccco1)c1ccc2c(c1)N(Cc1ccc(Cl)cc1)C(=O)c1ccccc1S2=O (stereo not given) | -11% | nt | 5% | -28%

Source: PubChem (National Center for Advancing Translational Sciences (NCATS))
